Experimental data as given in the supplement of paper PMC10981050.

What follows are compounds tested on MARIMO (assay: cell viability relative to vehicle control; higher = less cytotoxic). Settings: 10 µM; SRSF2 genotype: SRSF2 wt/wt.
How it was run: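 Each screen used CRISPR-edited mutant and wild-type clones from four leukaemia lines. Compounds were acoustically dispensed at a single 10 µM dose, and CellTiter-Glo luminescence was read after 48 h with the supernatant first removed. Viability was analysed in Genedata Screener and given as percent of the on-plate vehicle control.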

Compound | cell viability [%]
O=C(O)c1ccc(C=C2SC(=S)N(c3cccc(C(F)(F)F)c3)C2=O)cc1 | 105
Cc1cn([C@H]2C[C@H](O)[C@@H](CO)O2)c(=O)[nH]c1=O [Thymidine] | 102
C[C@]12CC[C@@H]3c4ccc(OC(=O)c5ccccc5)cc4CC[C@H]3[C@@H]1CC[C@@H]2O [Estradiol Benzoate] | 35.6
O=C(O)c1ccc(Cl)cc1O [4-Chloro-2-hydroxybenzoic acid] | 103
C[C@H]1O[C@@H](Oc2c(-c3cc(O)c(O)c(O)c3)oc3cc(O)cc(O)c3c2=O)[C@@H](O)[C@@H](O)[C@@H]1O [Myricitrin (Myricitrine)] | 102
OC[C@H]1O[C@H](OCC2O[C@@H](O)[C@H](O)[C@@H](O)[C@@H]2O)[C@H](O)[C@@H](O)[C@H]1O (some centres not stated) [Melibiose] | 110
CO[C@@]12[C@H](COC(N)=O)C3=C(C(=O)C(C)=C(N)C3=O)N1C[C@@H]1N[C@@H]12 [Mitomycin C] | 2.95
CN1C(C(=O)Nc2ccccn2)=C(O)c2ccccc2S1(=O)=O [Piroxicam (Feldene)] | 106
NC(=O)c1cn(Cc2c(F)cccc2F)nn1 [Rufinamide (Banzel)] | 108
O=c1c(-c2ccc(O[C@@H]3O[C@H](CO)[C@@H](O)[C@H](O)[C@H]3O)cc2)coc2cc(O)cc(O)c12 [Sophoricoside] | 103
CCOc1cc([C@@H](CS(C)(=O)=O)N2C(=O)c3cccc(NC(C)=O)c3C2=O)ccc1OC | 92.5
Cc1cc2c(C(=O)NCC(C)c3ccccc3)c(O)c(O)cc2c(O)c1-c1c(C)cc2c(C(=O)NCC(C)c3ccccc3)c(O)c(O)cc2c1O (configuration not stated) [Sabutoclax] | 13.8
